# Assay outcomes deposited in PubChem BioAssay by several laboratories.
# An excerpt weighted towards active compounds, which were near 4.7% of everything screened.
# HSF-1 act – increases HSF-1 driven luciferase reporter signal; NIH3T3-HGL HSF-1 luciferase reporter, MG132, 8 h; 100% = twice DMSO control signal; activation, % at 9 µM; 300,000 compounds, 1.7% hits; AID 504408;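 active = mean replicate activation of at least 50% with a set share of replicates each reaching 50%; inconclusive = only one of those two conditions met; inactive = mean below 50% and too few replicates reaching it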;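 note: 0% = median of the neutral control wells and 100% = twice that signal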
# TWEAK-Fn14 inh – blocks TWEAK-Fn14 interaction in a reporter cell assay; TWEAK-stimulated Fn14 reporter cells, luciferase luminescence, 8 h; inhibition, % at 10 µM; 360,000 compounds, 2% hits; in the data active = inhibition above about 50%
# HSF1 inhib – HSF1 inhibition; NIH3T3-HGL HSE-luciferase, MG132-induced, luminescence 8 h; stronger effect = lower value; activity change, negative = inhibition, % at 7.5 µM (by protocol); 300,000 compounds, 0.77% hits;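 active = more than half of replicate wells show activity change below -50%, luminescence cut by over half; inconclusive = some wells, but at most half, below -50%; inactive = no replicate well below -50%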;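 note: luciferase reports HSF-1 transcriptional activity via heat shock element; 0% = median of DMSO wells and -100% = zero luminescence signal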
# EBV LMP1 NFkB – inhibitors of Epstein-Barr LMP1-induced NF-kappaB reporter. AID 504558. inhibition, % at 12.5 µM. 350,000 compounds, 0.69% hits. LMP1-induced NF-kappaB luciferase reporter cells, luminescence; in the data active = inhibition above about 41%; inconclusive = no clear call, values can overlap the other calls;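 note: 0% = neutral control wells and 100% = reference inhibitor control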
# HSP90 inh – inhibitors of HSP90 luciferase refolding in rabbit reticulocyte lysate. luciferase refolding luminescence, 3 h. inhibition, % at 5.6 µM. 290,000 compounds, 0.91% hits. AID 1789;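 active = inhibition above the screen-wide mean plus 3 SD, computed separately per campaign, cut at about 16% in these data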;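 note: 0% = DMSO wells and 100% = 60 µM geldanamycin wells; inhibitors lower the luminescence because luciferase stays unfolded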
# TROY signal inh – TROY signaling inhibition. Q293 LMP1-TROYcd NF-kB luciferase reporter, 4 h. inhibition, % at 10 µM. 360,000 compounds, 0.98% hits;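 active = compounds whose plate-normalised and pattern-corrected inhibition of the luciferase reporter signal at the single screening dose is 50% or more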
# * marks the source's active call; other numbers are inactive results; u = inconclusive; x = no result given.
SMILES,HSF-1 act,TWEAK-Fn14 inh,HSF1 inhib,EBV LMP1 NFkB,HSP90 inh,TROY signal inh
O=S(=O)(Nc1ccc(O)cc1)c1cccc2cccnc12,2,-16,-10,0,2,0
O=C(Nc1cccnc1)C1Cc2c(-c3ccc4c(c3)OCO4)ccnc2O1 (stereo not given),x,9,x,x,x,22
COc1cccc(C(=O)Nc2ccc3[nH]ncc3c2)c1,24,1,5,-21,12,-20
O=C(Nc1cccc(C(F)(F)F)c1)Oc1ccc(Cl)c2cccnc12,3,74*,-8,11,0,48
CC1(c2nc3ccccc3[nH]2)CCCC2=Nc3ccccc3CN21 (stereo not given),x,-13,x,x,x,5
CCN1C(=O)/C(=C\N2CCCCCC2)SC1=S,67*,-17,48,-20,2,-32
COC(=O)CCC(=O)OC1(C)C(=O)C=C2C=C(C3CC3)N(CC3CC3)C=C2C1=O (stereo not given),4,-6,-7,50*,x,16
O=C(Nc1ccc2c3c(cccc13)CC2)c1ccc(Br)o1,75*,-31,43,-16,-1,-9
O=c1cc(-c2ccccc2O)nc(-c2ccccc2)[nH]1,18,53*,-2,2,x,57*
CC(C)C(=O)Nc1cccc(-c2nc3ccccc3o2)c1,-21,1,-11,-11,-1,-46
COc1ccc(/C(C)=N/Nc2ccc(C(=O)O)cc2)cc1OC,-24,19,-17,-3,26*,20
O=C(NC(Sc1ccc(Cl)cc1)C(=O)O)c1ccccc1 (stereo not given),x,15,x,-18,x,-42
CN(C)c1ccc(N=Cc2ccco2)cc1,x,51*,x,1,-2,32
COCCn1nnnc1C(c1ccc(OC)cc1OC)N1CCN(c2ccccc2F)CC1 (stereo not given),3,5,-10,5,1,-4
CCOC(=O)C(=Cc1c[nH]c2ccc(S(=O)(=O)N(C)C)cc12)C(=O)OCC,146*,66*,103,5,8,8
O=C(CSc1nnc(-c2ccco2)n1Cc1ccccc1)OC1CCCCC1,79*,-14,47,-22,2,-44
O=C(O)CC/C(=C\c1ccc(N2CCCC2)c([N+](=O)[O-])c1)c1nc2ccccc2s1,-10,4,-6,-8,0,25
Cc1cc(C)nc(SCC(=O)OCN2C(=O)c3ccccc3C2=O)n1,-1,0,-7,85*,2,-20
COc1ccccc1C(=O)Nc1cccc(N(C)S(C)(=O)=O)c1,50*,-8,8,2,0,-37
Nc1c(Cl)c(Cl)nc(C(=O)OCC(=O)NCc2ccccc2)c1Cl,x,-11,x,5,x,5
CC1(C)CNc2cc(N)ccc2S1,42,51*,6,-9,8,51*
CC[C@@H]1Cc2[nH]c(=O)[nH]c(=O)c2[C@H](c2ccc(Cl)cc2)O1,x,-14,x,x,x,-11
CCCC(C)(C)C(=O)N1CCC1(C)C(=O)Nc1cccc(OC)c1 (stereo not given),x,5,x,x,x,-4
COc1ccc(S(=O)(=O)Nc2ccc(O)c(Sc3ncn[nH]3)c2)cc1,-17,8,6,-12,2,0
CCOc1ccc(N2CC(C(=O)NCCc3c[nH]c4ccc(C)cc34)CC2=O)cc1 (stereo not given),-64,30,-58*,1,1,6
SMILES,HSF-1 act,TWEAK-Fn14 inh,HSF1 inhib,EBV LMP1 NFkB,HSP90 inh,TROY signal inh
O=[N+]([O-])c1ccc(OCCCOc2cccc3cccnc23)cc1,33,-6,13,-5,0,-13
COc1ccc(-n2ncc(Cl)c(Cl)c2=O)cc1,21,98*,10,x,0,56*
O=C(Nc1cccc2ccccc12)c1ccco1,x,-3,x,x,x,-10
O=C(CSc1nnc(-c2ccc3c(c2)OCCO3)o1)N1CCCC1,45,70*,20,2,11,28
CC(=O)Nc1ccc(NC(=O)CSc2ncc(C(=O)Nc3ccc(F)cc3)c(=O)n2C)cc1,-6,-24,16,-28,x,-45
COc1ccc2cc3cc(C(=O)Nc4ccccc4N4CCN(C)CC4)oc3nc2c1,28,34,8,0,4,-12
COC(=O)[C@@H]1C[C@]2(OC(=O)c3ccccc3)C=CC(=O)C[C@@H]2N1C(=O)OCc1ccccc1,73*,51*,80,3,2,24
Cc1ccc(-c2nc3ccc(C)cn3c2CC2CCCCC2)cc1,x,35,x,x,x,-55
O=C(NN=C1CCCC1)c1cccs1,36,-16,26,-4,-4,-92
O=c1[nH]cc(S(=O)(=O)N2CCN(c3ccccc3F)CC2)c(=O)[nH]1,x,23,x,6,x,4
Cc1ccc(/C=C/C(=O)N2CCN(S(=O)(=O)c3cccs3)CC2)o1,-18,86*,2,0,0,16
COc1ccc(CNC(=O)C2CC(=O)N(c3ccc(OCC(=O)N4CCCCC4)cc3)C2)cc1 (stereo not given),16,13,2,3,-4,58*
CC12CN(C(=S)Nc3ccccc3)CC(C)(CN(C(=S)Nc3ccccc3)C1)C2=O,74*,9,28,-8,-3,-21
Cc1ccc(/C=N/Nc2ccc3ccccc3n2)o1,x,86*,x,10,14,24
COc1ccc(C=CC(=O)c2ccc(OC)c(OC)c2)cc1O,x,-9,x,-4,x,4
S=C(Nc1ccc2nsnc2c1)NC1CCCCC1,82*,6,31,-26,7,-70
c1ccc2c(c1)Cc1cc(CN3CCOCC3)ccc1-2,56*,3,41,-31,0,-38
CC(C)c1nc(NCCO)c(C#N)c2c1CCCC2,-33,61*,-33,31,-1,51*
